# Most compounds without a hit are left out; they make up all but 14% or so of the library.
# HCMV inh = qHTS Assay for inhibitors of the human cytomegalovirus (HCMV) | HFF cells, HCMV-luciferase reporter, 72 h; hits give low values | activity change, negative = inhibition, % at 57.5 µM | hit rate 4.5% among 410,000 | AID 1259415, 2018; in the data active = activity change below about -60%; inconclusive = no clear call, values can overlap the other calls; inactive = above about -39%
#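 Inhibition of viral replication was scored as loss of reporter luminescence in HFFs infected with HCMV-luciferase (MOI 1 PFU/cell) for 72 h; compounds tested at 2 doses, normalized to buffer and Salinomycin controls.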
# Pf growth 96h = Primary qHTS for delayed death inhibitors of the malarial parasite plastid, 96 hour incubation. P. falciparum luciferase reporter growth, 96 h. Potency, µM (doses to about 28.7 µM), inactives show at the highest dose activity change, negative = inhibition, actives largely listed as inhibitors. hit rate 6.9% among 320,000. AID 504834, 2011; also: potency is read from the fitted curve at half-maximal effect
#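 Parasite growth measured via integrated firefly luciferase reporter in P. falciparum. Infected erythrocytes at 2% hematocrit, 0.05% parasitemia final were treated 96 hours at 37 C under 5% CO2, and luminescence was read.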
# Pf growth 48h = Primary qHTS for delayed death inhibitors of the malarial parasite plastid, 48 hour incubation | P. falciparum luciferase growth in erythrocytes, 48 h | Potency, µM (doses to about 28.7 µM), for the others: top-dose activity change, negative = inhibition, actives largely listed as inhibitors | hit rate 5.9% among 310,000 | AID 504832, 2011; also: potency is read from the fitted curve at half-maximal effect
#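 Luciferase-expressing parasites in RBCs, 2% Hct / 0.1% parasitemia final; RPMI 1640 + 0.5% Albumax; 37 C, 5% CO2, one generation; luminescence read-out, lower signal = inhibition.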
# HCV inhibitor = qHTS Assay for Inhibitors of Hepatitis C Virus (HCV). Huh7.5.1 HCVcc-Cre infection, luciferase reporter, 44 h. Potency, µM (titrated, usually from 41.8 µM), without a hit: top-dose activity change, negative = inhibition, most hits filed as inhibitors. hit rate 3.4% among 340,000; also: potency is read from the fitted curve at half-maximal effect
#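 Cells seeded at 1,000/well and cultured 4 h, then compounds added followed by HCVcc-Cre virus (~0.5 moi). After 44 h further culture, luciferase substrate was added, plates held 15 min at room temperature, and luminescence read for 15 sec.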
# Lassa entry inh = qHTS for Inhibitors of binding or entry into cells for Lassa Virus | Lassa virus pseudotype entry inhibition, cell reporter | Potency, µM (series often up to 37.9 µM), for inactives: at the highest dose activity change, negative = inhibition, usual class: inhibitors | hit rate 1.2% among 300,000; calls by dose curve; tested in HEK293 cells; also: potency is read from the fitted curve at half-maximal effect; nearly all actives have a fitted effect of over 50% in size
# MARV entry inh = qHTS for inhibitors of binding or entry into cells for Marburg Virus; Marburg virus pseudotyped entry inhibition, cell reporter; Potency, µM (series often up to 37.8 µM), without a hit: at the highest dose activity change, negative = inhibition, hits mostly inhibitors; hit rate 1.8% among 300,000; AID 540276, 2011; calls by dose curve; tested in HEK293 cells; also: potency is read from the fitted curve at half-maximal effect
# * hit, by the source's call; u = inconclusive; x = not tested or not shown; [ ] = dose if it differs, or a comment. Unless noted, calls follow the shape of the dose curve; as a rule, active = well fitted inhibition curve with a large enough effect; inconclusive = small, poorly fitted or top-dose-only effect, or another doubt; inactive = no such curve, though single readings can be large or run the other way. % is scaled to controls: 0 for no effect and ±100 for the full control effect.
SMILES,HCMV inh,Pf growth 96h,Pf growth 48h,HCV inhibitor,Lassa entry inh,MARV entry inh
Cc1ccc(F)c(S(=O)(=O)NC(=O)C2(C)CCN2C(=O)c2cccc3ccccc23)c1 (stereo not drawn),17.9,x,x,x,x,x
O=C(Cc1ccccc1[N+](=O)[O-])N1CCc2ccccc2C1,-7.2,1.17µM*,0.0%,1.4%,8.2%,u
O=C(CN(c1ccc(Cl)cc1)S(=O)(=O)c1ccc(Cl)c([N+](=O)[O-])c1)NCCc1ccc(F)cc1,24.7,11.7µM*,u,u,-0.7%,1.7%
CCN(CC(=O)Nc1ccccc1C(F)(F)F)C(=O)Cc1sc(C)nc1-c1ccc(F)cc1,-34.0,u,14.7µM*,-22.4%,8.5%,21.7%
O=C(O)c1ccc(COc2ccccc2/C=C2\NC(=O)N(Cc3ccccc3)C2=O)cc1,-33.6,u,u,-3.3%,-13.8%,-19.7%[46.1 µM]
O=C(/C=C/c1ccc(S(=O)(=O)NCc2ccco2)cc1)NCc1ccccc1Cl,-38.2,u,u,u,u,u
Cc1ccc(S(=O)(=O)Nc2cc(C)cn(Cc3ccc(F)cc3)c2=O)cc1,-29.5,u,0.208µM*,-12.1%,-29.8%[46.1 µM],u
Cn1c(N)c(C(=O)COC(=O)/C=C/c2ccccc2)c(=O)n(C)c1=O,11.8,x,x,-21.6%,-1.1%,-10.8%
COC(=O)c1ccccc1NC(=O)CN(C)Cc1ccccc1,-32.6,-7.7%,-19.1%,u,1.9%[46.1 µM],u
C=CCOC(=O)N[C@H](C(C(=O)OC)=C(C)NCc1ccccc1)c1ccc(Br)cc1,x,x,x,x,x,7.1%[14.2 µM]
CCOC(=O)c1sc2nc(SCC(=O)N(CC)CC)n(CCCN3CCCC3=O)c(=O)c2c1C,u,-92.4%,2.08µM*,-8.0%,-19.9%[46.1 µM],-15.2%[46.1 µM]
COc1ccccc1N1CCN(C(=O)c2ccc3ncsc3c2)CC1,-7.5,x,x,-4.9%,x,x
O=C(CCCN1C(=O)C(c2ccccc2)Oc2cccnc21)NCc1ccccc1F (stereo not drawn),-2.3,2.08µM*,u,-5.9%,x,x
O=C(CCn1nnc2ccccc21)Nc1nnc(Cc2ccc(F)cc2)s1,49.5,x,-4.6%,5.3%,3.3%,5.0%
Cc1cccc(NC(=O)CNC(=O)CN2C(=O)NC(C)(CCC(C)C)C2=O)c1C (stereo not drawn),-13.0,x,x,2.3%,5.7%,-29.1%[46.1 µM]
CCc1ccc(-n2c(SCC(=O)c3ccc4c(c3)NC(=O)CO4)nc3ccccc3c2=O)cc1,-27.6,26.0%,13.9%,u,u,-4.5%[46.1 µM]
CCc1ccc(Nc2cc(C)nc3nc(Cc4ccc(Cl)cc4)nn23)cc1,-91.5*,x,x,x,u,u
COc1ccc(CCN(C)Cc2c(O)ccc3cc(Br)ccc23)cc1OC,-76.8*,u,u,-19.8%,3.7%[46.1 µM],u
COc1cc2c(c(OC)c1OC)-c1ccc(O)cc1[C@@H](NC(C)=O)CC2,-78.4*,67.2%,u,-9.9%,x,x
Cc1ccc(NC(=O)c2ccc(CN3CCc4ccccc4C3)cc2)cc1,-79.5*,7.2%,16.2%,u,u,u
NC(CSSCC(N)C(=O)O)C(=O)O (stereo not drawn),x,12.3%,-3.9%,x,x,x
CN(C)c1ccc(/C=C2\CCC/C(=C\c3ccccc3)C2=O)cc1,33.2,u,u,u,u,-18.3%
Cc1ccc(C)c(OCC(=O)Nc2ccc3c(c2)OCO3)c1C,67.4,-23.5%,-28.9%,11.2µM*,u,u
Cc1ccc(Cn2nnc3c(=O)[nH]c(C4CCN(S(=O)(=O)Cc5ccccc5)CC4)nc32)cc1,27.3,146.9%,u,u,11.2µM*,u
CC(=O)Oc1ccc(Cn2c(C)c(C(=O)NCCC#N)sc2=O)cc1,-18.6,x,x,x,x,x
SMILES,HCMV inh,Pf growth 96h,Pf growth 48h,HCV inhibitor,Lassa entry inh,MARV entry inh
Cc1cccc(N2CCN(c3ccc4cc(S(=O)(=O)N5CCCCC5)ccc4n3)CC2C)c1 (stereo not drawn),u,10.4µM*,u,u,0.1%[46.1 µM],-3.9%[46.1 µM]
O=C(COc1ccc(F)cc1)Nc1ccc2nc(SCc3ccccc3)sc2c1,-9.7,x,x,x,2.9%[46.1 µM],u
NC(=S)N/N=C/c1ccc(C23CC4CC(CC(C4)C2)C3)cc1,x,u,2.62µM*,u,u,u
COc1ccc(Cl)cc1NC(=O)CN(C)C(=O)Cn1cnc2c1c(=O)n(C)c(=O)n2C,0.1,22.5%,7.1%,14.9%,-0.7%,17.8%
CCc1nn(CC(=O)NC2CC2)c(=O)c2cc3ccccc3n12,8.1,x,x,x,x,15.2%[46.1 µM]
COc1ccc2[nH]cc(CCN=C3SCC(=O)N3C)c2c1,8.0,11.7µM*,x,-7.7%,-1.3%,0.3%
